# According to article PMC11062922 (Nature Chemical Biology, 2023):
# Where two headings read alike, the source gives them in different places.
# What was measured:
# Parameters in all cases: species or system human, MV4-11 + K-562 + COLO205 + SK-N-BE2 + OVCAR-8
# NNT = conditions: read-out: apparent Kd; compound concentrations: 100 nM and 1000 nM (sheet 'Samples'), CATDS: 0.46713303896147801; n = 1
# RIOK2 = conditions: read-out: apparent Kd, compound concentrations: 100 nM and 1000 nM (sheet 'Samples'), n = 1
# NLK = conditions: read-out: apparent Kd; compound concentrations: 100 nM and 1000 nM (sheet 'Samples'), CATDS: 0.25956792289458103; n = 1
# RIPK2 = conditions: read-out: apparent Kd, n = 1
# RIPK3 = conditions: read-out: apparent Kd; compound concentrations: 100 nM and 1000 nM (sheet 'Samples'), CATDS: 0.12404115210191501; n = 1
# STK16 = conditions: read-out: apparent Kd, n = 1
# TESK2 = conditions: read-out: apparent Kd; compound concentrations: 100 nM and 1000 nM (sheet 'Samples'), CATDS: 0.123939134013601; n = 1
# TGFBR2 = conditions: read-out: apparent Kd, n = 1
# NQO2 = conditions: read-out: apparent Kd, n = 1
# TGFBR1 = conditions: read-out: apparent Kd, n = 1
# MAPK7 = conditions: read-out: apparent Kd; compound concentrations: 100 nM and 1000 nM (sheet 'Samples'), CATDS: 1; n = 1
# MTHFD1 = conditions: read-out: apparent Kd; compound concentrations:100 nM and 1000 nM (sheet 'Samples'); n = 1
# MAPK14 = conditions: read-out: apparent Kd, n = 1
# MAPKAPK2 = conditions: read-out: apparent Kd; compound concentrations:100 nM and 1000 nM (sheet 'Samples'); n = 1
# NEK9 = conditions: read-out: apparent Kd; compound concentrations: 100 nM and 1000 nM (sheet 'Samples'), CATDS: 1; n = 1
# NQO1 = conditions: read-out: apparent Kd; compound concentrations: 100 nM and 1000 nM (sheet 'Samples'), CATDS: 1; n = 1
# PIK3C3 = conditions: read-out: apparent Kd, n = 1
# PHKG2 = conditions: read-out: apparent Kd; compound concentrations:100 nM and 1000 nM (sheet 'Samples'); n = 1
# PIM2 = conditions: read-out: apparent Kd; compound concentrations:100 nM and 1000 nM (sheet 'Samples'); n = 1
# PIM3 = conditions: read-out: apparent Kd; compound concentrations:100 nM and 1000 nM (sheet 'Samples'); n = 1
# PKN3 = conditions: read-out: apparent Kd; compound concentrations:100 nM and 1000 nM (sheet 'Samples'); n = 1
# MDN1 = conditions: read-out: apparent Kd; compound concentrations: 100 nM and 1000 nM (sheet 'Samples'), CATDS: 0.24349694063925101; n = 1
# PBK = conditions: read-out: apparent Kd; compound concentrations: 100 nM and 1000 nM (sheet 'Samples'), CATDS: 1; n = 1
# PKN2 = conditions: read-out: apparent Kd; compound concentrations:100 nM and 1000 nM (sheet 'Samples'); n = 1
# PRKCI = conditions: read-out: apparent Kd; compound concentrations:100 nM and 1000 nM (sheet 'Samples'); n = 1
# ROCK2 = conditions: read-out: apparent Kd; compound concentrations:100 nM and 1000 nM (sheet 'Samples'); n = 1
# PIK3CD = conditions: read-out: apparent Kd; compound concentrations:100 nM and 1000 nM (sheet 'Samples'); n = 1
# PI4KB = conditions: read-out: apparent Kd; compound concentrations: 100 nM and 1000 nM (sheet 'Samples'), CATDS: 1; n = 1
# [1] = compound concentrations:100 nM and 1000 nM (sheet 'Samples')
# [2] = compound concentrations: 100 nM and 1000 nM (sheet 'Samples'), CATDS: 1
smiles,measurement,setting,value
COc1cccc(-n2nc(C)c3c(N/N=C(\C)c4ccncc4)ncnc32)c1 [GW809885X],potency estimated from few doses,NNT,1600 nM
same,potency estimated from few doses,RIOK2; CATDS: 0.53784196223168101,1200 nM
Cc1cc(-c2cnc(N)c3c(-c4ccc5scnc5c4)csc23)n(C)n1 [GSK843],potency estimated from few doses,NLK,168 nM
same,potency estimated from few doses,"RIPK2; compound concentrations: 100 nM and 1000 nM (sheet 'Samples'), CATDS: 0.78129176750212304",15.6 nM
same,potency estimated from few doses,RIPK3,1430 nM
same,potency estimated from few doses,"STK16; compound concentrations: 100 nM and 1000 nM (sheet 'Samples'), CATDS: 0.11776221232306",1750 nM
same,potency estimated from few doses,TESK2,1430 nM
same,potency estimated from few doses,"TGFBR2; compound concentrations: 100 nM and 1000 nM (sheet 'Samples'), CATDS: 0.16011510960484199",616 nM
Cc1ccc(-c2cc(-c3c[nH]nc3-c3ccccn3)ccn2)cc1 [GW684088X],potency estimated from few doses,NQO2; [1],741 nM
same,potency estimated from few doses,TGFBR1; [1],490 nM
same,potency estimated from few doses,TGFBR2; [1],2230 nM
CCOc1cc(C(=O)N2CCC(N3CCN(C)CC3)CC2)ccc1Nc1ncc2c(n1)N(C1CCCC1)c1ccccc1C(=O)N2C [ERK5-IN-1],potency estimated from few doses,MAPK7,813 nM
CCn1c(-c2nonc2N)nc2ccc(F)cc21 [GW785404X],potency estimated from few doses,NQO2; [2],339 nM
CCNC(=O)[C@@H]1CCCN2C(=O)CC[C@H](NC(=O)[C@H](Cc3ccc(OP(=O)(O)O)cc3)NC(C)=O)C(=O)N12 [RO0325851-000],potency estimated from few doses,MTHFD1,1840 nM
CC(=O)N1CCC(Nc2ncc3cc(Oc4ccc(F)cc4F)c(=O)n(C)c3n2)CC1 [RO5043011-000],potency estimated from few doses,"MAPK14; compound concentrations: 100 nM and 1000 nM (sheet 'Samples'), CATDS: 0.40238945157455502",40.9 nM
same,potency estimated from few doses,MAPKAPK2,14.2 nM
COc1cc(Nc2ncc3c(C)nc(-c4cccc(Oc5ccccc5)c4)n3n2)cc(OC)c1OC [GW861893X],potency estimated from few doses,NEK9,584 nM
FC(F)(F)c1ccc(-c2cc(-c3c[nH]nc3-c3ccccn3)ccn2)cc1 [GW599550X],potency estimated from few doses,NQO2; [1],1070 nM
same,potency estimated from few doses,TGFBR1; [1],1520 nM
COC(=O)Nc1nc2cc(Oc3ccc(NC(=O)Nc4cccc(C(=O)O)c4)cc3)ccc2[nH]1.Cl [GW701427A],potency estimated from few doses,NQO1,1010 nM
Nc1n[nH]c2ncc(-c3ccccc3)cc12 [SB-517081_KCGS],potency estimated from few doses,MAPK14; [1],1590 nM
same,potency estimated from few doses,PIK3C3; [1],1320 nM
same,potency estimated from few doses,STK16; [1],1630 nM
COc1cccc(-c2nc(-c3ccccc3)[nH]c2-c2ccncc2)c1 [SB-610250],potency estimated from few doses,MAPK14; [1],1050 nM
same,potency estimated from few doses,MAPKAPK2,1480 nM
same,potency estimated from few doses,NQO2; [1],131 nM
same,potency estimated from few doses,PHKG2,2340 nM
same,potency estimated from few doses,PIM2,1940 nM
same,potency estimated from few doses,PIM3,1430 nM
same,potency estimated from few doses,PKN3,1320 nM
same,potency estimated from few doses,RIPK2; [1],204 nM
COc1c(C(N)=O)cc(-c2ccc(Cl)cc2)cc1-c1ccc(S(N)(=O)=O)cc1 [GSK711701A],potency estimated from few doses,NQO2; [2],1490 nM
Nc1nc(-c2nccs2)c(-c2ccnc3ccccc23)s1 [GW693542X],potency estimated from few doses,MDN1,1860 nM
same,potency estimated from few doses,"PIK3C3; compound concentrations: 100 nM and 1000 nM (sheet 'Samples'), CATDS: 0.27915457125427801",1430 nM
same,potency estimated from few doses,RIOK2; CATDS: 0.23086501182720201,2090 nM
same,potency estimated from few doses,"TGFBR1; compound concentrations: 100 nM and 1000 nM (sheet 'Samples'), CATDS: 0.25129467412206702",1750 nM
N#Cc1cccc(C(=O)c2cnn(-c3ccc(F)cc3)c2N)c1 [RO1153321-000],potency estimated from few doses,PBK,1730 nM
c1cc(-c2cnn3nc(N4CCOCC4)ccc23)nc(NC2CC2)n1 [GW708336X],potency estimated from few doses,NQO1,1540 nM
COc1cccc(-c2cc(-c3c[nH]nc3-c3ccccn3)ccn2)c1 [GW680338X],potency estimated from few doses,NQO2; [1],424 nM
CCn1c(-c2nonc2N)nc2ccccc21 [SB-693162],potency estimated from few doses,PKN2,157 nM
same,potency estimated from few doses,PKN3,1280 nM
same,potency estimated from few doses,PRKCI,2410 nM
same,potency estimated from few doses,ROCK2,1820 nM
O=C(NCCNc1ccnc(NCc2ccc(F)cc2)n1)c1cc2ccccc2s1 [GSK1379944A],potency estimated from few doses,PIK3CD,200 nM
CCCc1ccc(S(=O)(=O)NC2CCN(c3ccnc(Nc4ccc(OC)cc4)n3)C2)cc1 (stereo not drawn) [GSK1379737A],potency estimated from few doses,PI4KB,901 nM
